Molecules are shown by their SMILES. This is part of a sample that, as a whole, favours compounds with a hit. Of some 83,000 tested, about 20% had one in any assay.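 Step 1: grow cells in 96-well plates. Step 2: add test compound at a single concentration. Step 3: incubate 48 h. Step 4: record percent growth.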 Values without a mark were called inactive. Active and inactive are the calls of the source. The calls were made as follows: active = growth percent below 10; inactive = the rest.

One assay deals with NCI-H522 lung. The assay can be described thus: NCI-60 one-dose screen, 48 h (100 = growth as untreated, 0 = no growth, -100 = all killed). The note with it: 10 µM.
For the molecule `COc1ccc(-c2nc(-c3nc4cc(Cl)c(Cl)cc4[nH]3)c3ccccn23)cc1`, the growth is 55.9%.

As for `O=C1/C(=C\c2ccc(Cl)cc2)CN(C(=O)c2ccccc2)C/C1=C\c1ccc(Cl)cc1`, the growth is 40.6%.

`Clc1cc2c(c(CSc3nc4ccccc4n4cccc34)c1)OCOC2`: the growth was 59.8%.

Consider `COc1cc(Cl)cc(-c2nn(-c3cccc(NC(=O)Nc4cc(C(F)(F)F)cc(C(F)(F)F)c4)c3)cc2-c2ccncc2)c1`, for which the growth was -15.6% (active).

For `COc1ccc(OC)c(/C=C/c2nc(SCc3ccccc3)n(-c3ccc(Cl)cc3)n2)c1`, the growth was 66.6%.

`CC(=O)/C(=C/c1ccccc1)C(=O)CC(C)C`: the growth is 95.2%.

As to `CC(=O)CSC(C)=O`, the growth was 105%.

For `CNc1ccc(CSc2ccc(C)cc2)cc1`, the growth was 4.69% (active).

`c1ccc(C(NC2CC3CCC2C3)c2ccccc2)cc1` (centres undefined): the growth was 85.5%.

In the case of `COc1cc(-c2nn3c(/C=C4/C(=O)Nc5ccccc54)c(-c4ccc(C)cc4)nc3s2)cc(OC)c1OC`, the growth is 58%.

In the case of `COc1cc(NC(=O)CSc2nc3ccccc3c(=O)n2CCc2ccccc2)cc(OC)c1OC`, the growth is -23.9% (active).

For the molecule `CN(C)C(=S)N/N=C\C=N/NC(=S)N(C)C`, the growth was 1.5% (active).

As to `COc1cc2cc3c(nc2cc1OC)CCN3Cc1ccc(NC(=O)Nc2ccc(F)cc2F)cc1`, the growth is 63%.

`O=C(N/N=C\c1cc(Cl)ccc1[N+](=O)[O-])c1ccco1`: the growth was 97.2%.

In the case of `COc1ccc(Cl)cc1-n1nnc(-c2nc3ccccc3[nH]2)c1N`, the growth is 68.6%.

For the molecule `COc1ccc(/C=C2/CN(C(=O)c3ccc(C)cc3)C/C(=C\c3ccc(OC)cc3)C2=O)cc1`, the growth was 69.1%.

Turning to `COc1ccc(Nc2ncnc3c2c(SC)nn3-c2ccccc2)cc1`, the growth is 61.3%.

Turning to `COc1ccc(-c2cc(/C=C3\C(=O)Nc4ccc(OC)cc43)[nH]n2)cc1`, the growth is 11.1%.

For `CC(=O)N1N=C(c2ccc(Cl)cc2)CC1c1sc(Cl)nc1Cl` (centres undefined), the growth is 81%.

As to `CN(C)c1ccc(-c2cc(-c3cccc(NS(C)(=O)=O)c3)nc(N)c2C#N)cc1`, the growth was 7.63% (active).

With `NC(=S)N=Nc1c(O)c2ccccc2c2ccccc12`, the growth is 44.8%.

Turning to `O=[N+]([O-])c1ccc(Oc2cc(Cl)c(Cl)cc2Cl)c(C(F)(F)F)c1`, the growth is 87.1%.

`O=C(CC(C(=O)c1ccccc1)N1CCOCC1)c1ccccc1` (centres undefined): the growth was 74.7%.

For `COc1ccc(-c2nn(-c3cccc(NC(=O)Nc4cc(C(F)(F)F)cc(C(F)(F)F)c4)c3)cc2-c2ccncc2)cc1Cl`, the growth was -30% (active).

`COc1cc(/C=C/C(=O)c2ccc(Cl)cc2)ccc1OS(=O)(=O)c1ccc(C)cc1`: the growth was 81.7%.

Another assay has as its system A549/ATCC NSCLC. Described as above. The note with it: 10 µM.
With `N=c1nc(N)ncn1-c1ccccc1`, the growth was 92.4%.

As for `COc1ccc(-c2nnc(-c3c(-c4ccccc4)nc4ncccn34)o2)cc1OC`, the growth was 96%.

Consider `Nc1ncn([C@@H]2O[C@H](CO)[C@@H](O)[C@H]2O)c(=O)n1`, for which the growth is 16.5%.

Regarding `CCOC(=O)CCC(NC(=O)c1ccc(N)cc1)C(=O)OCC` (centres undefined), the growth was 99.4%.

Take `CC(=O)N(C)c1ccc(Nc2ccc(Nc3ccc(N(C)C(C)=O)cc3)c3c2C(=O)c2ccccc2C3=O)cc1`: the growth was 63.5%.

With `COc1ccc(-c2nc3sccn3c2-c2nc3c([nH]2)C(=O)c2ccccc2C3=O)cc1`, the growth is 67.5%.

As for `COc1ccc2c(c1)C(=O)c1c-2c(OCCN(C)C)nc2cc(OC)c(OC)cc12`, the growth is 47.8%.

In the case of `COc1cc(/C=C\c2cc(OC)c(OC)c(OC)c2)cc(NS(=O)(=O)c2ccc(Cl)cc2)c1OC`, the growth is 25.3%.

`C=C(C(=O)c1ccccc1)C(NC(C)(C)C)c1ccccc1` (centres undefined): the growth was 43.2%.

For the molecule `O=C1/C(=C/c2ccc(Cl)cc2)SC(=Nc2ccc(Cl)cc2)N1Cc1nc2ccccc2[nH]1`, the growth was 70.8%.

With `CC12O[C@H](C[C@@H](OC(=O)c3ccccc3)[C@H]1O)n1c3ccccc3c3c4c(c5c6ccccc6n2c5c31)C(=O)NC4=O`, the growth was 50.9%.

In the case of `COc1ccc(Oc2nc(NC3CCCC3)nc(Sc3ccc(OC)cc3)n2)cc1`, the growth is 72.8%.

For `COc1cc(-c2cc(/C=C/C(=O)c3ccc4c(c3)OCO4)[nH]n2)cc(OC)c1OC`, the growth was 87.2%.

`CCN(CC)CCOc1nc2cc(OC)c(OC)cc2c2c1-c1ccc(OC)cc1C2=O`: the growth was 66.1%.

As to `COc1ccc(-c2nc(-c3nc4cc(Cl)c(Cl)cc4[nH]3)c3ccccn23)cc1`, the growth was 16.8%.

In the case of `O=C1/C(=C\c2ccc(Cl)cc2)CN(C(=O)c2ccccc2)C/C1=C\c1ccc(Cl)cc1`, the growth is 22.2%.

In the case of `Clc1cc2c(c(CSc3nc4ccccc4n4cccc34)c1)OCOC2`, the growth is 29.9%.

Regarding `COc1cc(Cl)cc(-c2nn(-c3cccc(NC(=O)Nc4cc(C(F)(F)F)cc(C(F)(F)F)c4)c3)cc2-c2ccncc2)c1`, the growth was 5.14% (active).

For `COc1ccc(OC)c(/C=C/c2nc(SCc3ccccc3)n(-c3ccc(Cl)cc3)n2)c1`, the growth was 46.5%.

In the case of `CC(=O)/C(=C/c1ccccc1)C(=O)CC(C)C`, the growth is 97%.

As to `CC(=O)CSC(C)=O`, the growth was 99.6%.

Regarding `CNc1ccc(CSc2ccc(C)cc2)cc1`, the growth was 42.4%.

In the case of `c1ccc(C(NC2CC3CCC2C3)c2ccccc2)cc1` (centres undefined), the growth was 95.7%.

As to `COc1cc(-c2nn3c(/C=C4/C(=O)Nc5ccccc54)c(-c4ccc(C)cc4)nc3s2)cc(OC)c1OC`, the growth is 29.8%.

Regarding `COc1cc(NC(=O)CSc2nc3ccccc3c(=O)n2CCc2ccccc2)cc(OC)c1OC`, the growth was 24.9%.

In the case of `CN(C)C(=S)N/N=C\C=N/NC(=S)N(C)C`, the growth is 40.1%.

Turning to `COc1cc2cc3c(nc2cc1OC)CCN3Cc1ccc(NC(=O)Nc2ccc(F)cc2F)cc1`, the growth was 69.4%.

On to `O=C(N/N=C\c1cc(Cl)ccc1[N+](=O)[O-])c1ccco1`, for which the growth is 90.7%.

With `COc1ccc(Cl)cc1-n1nnc(-c2nc3ccccc3[nH]2)c1N`, the growth was 61.8%.

Consider `COc1ccc(/C=C2/CN(C(=O)c3ccc(C)cc3)C/C(=C\c3ccc(OC)cc3)C2=O)cc1`, for which the growth is 87.9%.

With `COc1ccc(Nc2ncnc3c2c(SC)nn3-c2ccccc2)cc1`, the growth is 86%.

In the case of `COc1ccc(-c2cc(/C=C3\C(=O)Nc4ccc(OC)cc43)[nH]n2)cc1`, the growth is 40.6%.

Regarding `CC(=O)N1N=C(c2ccc(Cl)cc2)CC1c1sc(Cl)nc1Cl` (centres undefined), the growth is 78.5%.

`CN(C)c1ccc(-c2cc(-c3cccc(NS(C)(=O)=O)c3)nc(N)c2C#N)cc1`: the growth is 25.9%.

As for `NC(=S)N=Nc1c(O)c2ccccc2c2ccccc12`, the growth is 23.7%.

In the case of `O=[N+]([O-])c1ccc(Oc2cc(Cl)c(Cl)cc2Cl)c(C(F)(F)F)c1`, the growth was 91.1%.

For `O=C(CC(C(=O)c1ccccc1)N1CCOCC1)c1ccccc1` (centres undefined), the growth was 91.9%.

`COc1ccc(-c2nn(-c3cccc(NC(=O)Nc4cc(C(F)(F)F)cc(C(F)(F)F)c4)c3)cc2-c2ccncc2)cc1Cl`: the growth is 0.691% (active).

As to `COc1cc(/C=C/C(=O)c2ccc(Cl)cc2)ccc1OS(=O)(=O)c1ccc(C)cc1`, the growth is 99.9%.

Values taken from PubChem BioAssay (NCI).
